Compound activity as filed in PubChem.
sEH act: soluble epoxide hydrolase activators, primary screen, biochemical, human sEH; activation, % at 2 µM; purified human sEH enzymatic activity, activator screen; 0.04% of 91,000 active; Bifunctional epoxide hydrolase 2 (Homo sapiens), P34913; in the data active means activation above about 37%
Target sequence (P34913 whole entry, looked up): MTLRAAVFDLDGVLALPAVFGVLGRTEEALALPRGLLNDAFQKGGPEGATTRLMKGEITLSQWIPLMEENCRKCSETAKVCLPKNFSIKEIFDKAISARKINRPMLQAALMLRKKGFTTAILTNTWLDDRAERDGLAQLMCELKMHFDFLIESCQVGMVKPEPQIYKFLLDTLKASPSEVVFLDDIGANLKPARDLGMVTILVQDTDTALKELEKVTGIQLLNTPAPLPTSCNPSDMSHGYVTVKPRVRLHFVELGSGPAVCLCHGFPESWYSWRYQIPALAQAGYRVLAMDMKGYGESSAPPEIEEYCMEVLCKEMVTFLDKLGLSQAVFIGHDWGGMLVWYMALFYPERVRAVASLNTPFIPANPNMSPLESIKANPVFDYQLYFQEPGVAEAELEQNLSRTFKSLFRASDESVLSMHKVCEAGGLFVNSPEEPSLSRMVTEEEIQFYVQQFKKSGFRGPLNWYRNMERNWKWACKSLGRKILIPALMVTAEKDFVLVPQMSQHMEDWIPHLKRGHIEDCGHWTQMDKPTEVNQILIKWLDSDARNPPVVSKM
sEH inh: soluble epoxide hydrolase inhibitors, primary screen, biochemical, human sEH. Bifunctional epoxide hydrolase 2 (Homo sapiens), P34913. recombinant human sEH enzymatic activity assay. inhibition, % at 2 µM. 0.34% of 91,000 active. AID 707, 2007; in the data active means inhibition above about 80%
Candida biofilm: clotrimazole potentiators killing Candida biofilms, primary screen, with clotrimazole, Alamar Blue; inhibition, % at 6 µM; 0.14% of 85,000 active; C. albicans biofilm + clotrimazole;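 active means inhibition above 20%; inactive means inhibition below 20%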;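 further: preformed 24 hr biofilms exposed to compound for 48 hr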
Measles CPE: compounds protecting cells from measles virus cytopathic effect, primary screen, measles RdRp inhibitor project, single point, MLSMR library, absorbance | Measles virus-infected cells, CPE protection | protection (pct of control), % at 4 µM | 1.5% of 140,000 active; in the data active means protection mostly above about 24%, no sharp cut-off; inactive means mostly below about 26%
F-actin modifier: modifiers of F-actin cytoskeleton organization, primary screen, imaging, HUVEC, phalloidin staining, high-content imaging. inhibition, % at 2 µM. 0.18% of 91,000 active. HUVEC TNFa F-actin phalloidin imaging;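 active means inhibition above the batch mean plus 3 SD and confirmed as a hit by visual image inspection, cut at about 30% in these data, passing the limit was not always enough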
A number is an active result; n = inactive; x = not tested or not shown. In the library only some 1.9% were active in any assay of this set; here they are far more common.

SMILES	sEH act	sEH inh	Candida biofilm	Measles CPE	F-actin modifier
O=C(Cc1c2ccccc2nc2ccccc12)c1ccccc1	x	x	x	20	x
Cc1cc(C)n(-c2ccc(C(=O)OCC(=O)Nc3ccccc3[N+](=O)[O-])cc2)n1	x	x	x	n	x
COC(=O)CN(Cc1ccccc1)S(=O)(=O)c1ccc(OC)c(OC)c1	x	x	x	n	n
CC1CCCCC1NC(=O)COC(=O)c1ccc(S(=O)(=O)NCc2ccco2)cc1 (stereo unspecified)	n	n	x	n	n
CC(C)(C)c1cnnn1-c1ccc(NC(=O)c2ccc3c(c2)OCO3)cc1	n	93	n	n	n
Cc1cc(SCC(=O)c2ccc3c(c2)OCO3)nc2ccccc12	n	n	n	30.7	n
O=C(CN(Cc1ccccc1)S(=O)(=O)c1ccccc1)N1CCOCC1	n	n	n	38.1	n
Cc1cccc(-n2ncc3c(Nc4ccc(F)cc4)ncnc32)c1	x	x	n	x	x
O=C(Nc1ccccc1)N1CCC(c2ccccc2)C1 (stereo unspecified)	n	n	n	n	65
Cc1cccc2sc(NC(=O)Cn3cccc3)nc12	n	n	n	77	n
O=c1oc2ccccc2n1Cc1ccccc1Cl	x	x	21	x	x
N#CC(C(=O)NCCc1ccccc1)c1nc2ccccc2nc1N1CCCCC1 (stereo unspecified)	n	n	n	41	n
Cc1noc(C)c1COc1cccc(C(=O)NCc2ccccc2Cl)c1	n	86.2	n	n	n
CC1(C)NC(=O)N(CCCCOc2ccc(Br)cc2Cl)C1=O	n	n	n	n	n
Cc1nnc(SCc2ccc(F)cc2)n1NC/C=C/c1ccccc1	x	x	x	n	x
N#CC(c1ccc(Cl)cc1)(c1ncc(C(F)(F)F)cc1Cl)N1CCOCC1 (stereo unspecified)	n	n	x	n	n
COc1cc(/C=N/n2c(C)n[nH]c2=S)ccc1OCc1ccc(F)cc1	x	x	x	121.8	x
COc1cccc(CNC(=O)Cc2nc3nc(C)cc(C)n3n2)c1	x	x	x	n	x
O=C(O)CCC(=O)NC1CCCCC1NC(=O)CCC(=O)O (stereo unspecified)	n	n	x	x	n
CC(C)OCCCNS(=O)(=O)c1ccc2ccccc2c1	n	n	n	30.1	n
CC(C)CC(=O)Nc1ccc2oc(-c3cccnc3)nc2c1	n	n	n	n	n
O=C(CN1CCOc2ccccc21)NC1CCCCCCC1	n	86.5	n	x	n
Cc1ccccc1OCc1nc(-c2ccc(NC(=O)c3ccco3)cc2)no1	n	n	n	71	n
O=C(Nc1ccc(Cl)c(Cl)c1)N1CCC(N2CCCCC2)CC1	n	n	x	61	n
CCOc1ccc(NC(=O)N2CCC(C(=O)c3ccc(F)cc3)CC2)cc1	n	n	n	n	n
SMILES	sEH act	sEH inh	Candida biofilm	Measles CPE	F-actin modifier
COc1ccc(-c2nc3cc(NC(=O)Cc4ccc(OC)c(OC)c4)ccc3o2)cc1	n	80.1	n	n	x
CCCCn1c(C)nc2c(=O)n(C)c(=O)[nH]c21	n	n	n	29	n
CCNC(=S)N1CCC(NC(=O)C2CCCCC2)CC1	n	n	n	n	n
CN(C)c1ccc(C(=O)C(O)c2ccccc2)cc1 (stereo unspecified)	n	n	n	n	n
CCOC(=O)CNC(=O)c1c2c(nc3ccccc13)CCCC2	n	n	x	n	n
Cc1ccc(C(=O)CSc2nnc(-c3ccccc3)o2)cc1	n	n	n	n	n
O=C(Cn1nnc(-c2ccncc2)n1)N(C1CCCCC1)C1CCCCC1	n	n	n	n	n
CCOCC(=O)Nc1cc(-c2cn3cccnc3n2)ccc1C	n	n	n	n	n
Cc1ccc(-c2csc(NC(=O)COC(=O)c3cccc(S(=O)(=O)N4CCOCC4)c3)n2)cc1	n	n	n	27.8	x
CCOCCCNC(=O)c1ccc(CS(=O)(=O)Cc2ccccc2F)o1	n	n	n	n	n
CSc1nnc(-c2cc(C)on2)n1-c1ccccc1	x	x	x	n	x
O=C(CN1CCCCC1)Nc1ccccc1	n	n	n	30.3	n
COC(=O)Nc1nc2c(C)cccc2s1	n	n	n	n	n
CCc1c(C(=O)NCc2ccc3c(c2)OCO3)[nH]c(C)c1C(C)=O	x	x	n	n	n
CC(C)(C)NC(=O)c1cccc(NC(=O)c2cccc(O)c2)c1	n	n	x	n	n
Cc1nn(S(=O)(=O)c2ccccc2)c(C)c1Sc1ccc([N+](=O)[O-])cc1	n	n	x	n	46
